Results from PubChem BioAssay (NCATS).
Results filed as inconclusive are left out. The source made the active and inactive calls. Unless noted, the call rests on the fitted dose curve; in most records, active means well fitted curve in the direction sought with a large enough effect; inconclusive means small, poorly fitted or top-dose-only effect, or another doubt; inactive means no such curve, though single readings can be large; an effect the other way counts as inactive or inconclusive.

Legend:
[1] = qHTS to identify inhibitors of the type 1 interferon - major histocompatibility complex class I in skeletal muscle: primary screen against the NCATS Mechanism Interrogation Plate v5.0 (MIPE) Libary (AID 1347411)
Outline: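 Immortalized human myoblasts (C25cl48) with HiBit knocked into endogenous HLA-B*08:01 were stimulated with 4 ng/ml IFN-beta and given compounds in 11-point 1:3 titration from 46 uM. After 24 h at 37 C, lytic HiBiT luminescence was read.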

[2] = target: Calcium and integrin-binding protein 1 (Homo sapiens) (UniProt Q99828); assay: Primary qHTS for Identification of Calcium Integrin Binding Protein 1 (CIB1) Competitor (AID 1508620)
Chain of Calcium and integrin-binding protein 1 (Homo sapiens) (Q99828 whole entry, looked up): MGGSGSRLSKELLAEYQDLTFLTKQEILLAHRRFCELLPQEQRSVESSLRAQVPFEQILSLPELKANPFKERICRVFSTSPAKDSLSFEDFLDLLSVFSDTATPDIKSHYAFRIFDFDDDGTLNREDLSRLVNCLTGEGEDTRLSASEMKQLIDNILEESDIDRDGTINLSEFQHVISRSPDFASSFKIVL
Outline: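 Fluorescence polarization competition: GST-tagged CIB1 (1 uM final) preincubated with compound 15 min at room temperature, then FITC-labelled alphaIIb peptide (100 nM final) added. After 15 min at room temperature, polarization read at Ex 480/Em 540.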

[3] = target: Cytochrome P450 2D6 (Homo sapiens) (UniProt P10635); assay: Cytochrome P450 family 2 subfamily D member 6 (CYP2D6) small molecule antagonists: luciferase biochemical (cell-free) qHTS assay (AID 1645840; active means well fitted curve in the direction sought with a large enough effect in the repeat runs; an effect the other way counts as inactive or inconclusive)
Chain of Cytochrome P450 2D6 (Homo sapiens) (P10635 whole entry, looked up): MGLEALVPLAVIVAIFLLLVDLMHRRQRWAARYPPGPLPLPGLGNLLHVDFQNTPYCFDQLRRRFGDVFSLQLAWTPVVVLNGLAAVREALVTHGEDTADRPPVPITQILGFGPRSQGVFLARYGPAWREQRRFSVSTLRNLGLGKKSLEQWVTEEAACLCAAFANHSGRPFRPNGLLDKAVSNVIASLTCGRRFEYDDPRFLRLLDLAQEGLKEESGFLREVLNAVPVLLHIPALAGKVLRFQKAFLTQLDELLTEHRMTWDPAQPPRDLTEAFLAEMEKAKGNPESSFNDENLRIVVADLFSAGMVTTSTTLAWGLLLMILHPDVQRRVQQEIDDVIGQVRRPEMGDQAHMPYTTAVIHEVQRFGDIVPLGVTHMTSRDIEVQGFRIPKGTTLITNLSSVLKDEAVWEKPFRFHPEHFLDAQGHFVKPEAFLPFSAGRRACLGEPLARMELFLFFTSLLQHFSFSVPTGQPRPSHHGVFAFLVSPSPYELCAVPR
Outline: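 P450-Glo luminescent screen: recombinant CYP2D6 enzyme–proluciferin substrate mix preincubated with compound 10 min at room temperature, then NADPH regeneration added for 1 h at room temperature. Detection reagent added for 20 min; luciferin light read as relative luminescence units.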

[4] = qHTS to identify inhibitors of the type 1 interferon - major histocompatibility complex class I in skeletal muscle: primary screen against the NCATS LOPAC collection (AID 1347405)
Outline: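 CRISPR-engineered immortalized human myoblasts (C25cl48) with HiBiT fused to endogenous HLA-B*08:01, stimulated with 4 ng/ml IFN-beta. LOPAC compounds tested as a 7-point 1:4.3 titration (top 46 uM final), 24 h at 37 C; lytic HiBiT luminescence read.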

[5] = qHTS to identify inhibitors of the type 1 interferon - major histocompatibility complex class I in skeletal muscle: primary screen against the NCATS Pharmaceutical Collection (AID 1347407)
Outline: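 HLA-B HiBiT myoblasts, dexamethasone-free growth medium + 4 ng/ml IFN-b; compounds pinned 1 h after seeding, […] from 46 uM; 24 h, 37 C, 5% CO2; lytic HiBiT detection, 10 min RT, luminescence.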

[6] = qHTS for inhibitors of adenylyl cyclases using a fission yeast platform: a pilot screen against the NCATS LOPAC library (AID 1347410)
Outline: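 Read-out: fbp1-GFP fluorescence by laser scanning cytometry (488 nm laser), a gain of signal when AC/cAMP-PKA signalling is inhibited. Strain CHP2027 expressing AC9, GNAS and PDE4D2; compounds at up to 57 µM; 18 h, 30C.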

[7] = target: Protein phosphatase 1D (Homo sapiens) (UniProt O15297); assay: RapidFire Mass Spectrometry qHTS Assay for Modulators of WT P53-Induced Phosphatase 1 (WIP1) (AID 1347424)
Chain of Protein phosphatase 1D (Homo sapiens) (O15297 whole entry, looked up): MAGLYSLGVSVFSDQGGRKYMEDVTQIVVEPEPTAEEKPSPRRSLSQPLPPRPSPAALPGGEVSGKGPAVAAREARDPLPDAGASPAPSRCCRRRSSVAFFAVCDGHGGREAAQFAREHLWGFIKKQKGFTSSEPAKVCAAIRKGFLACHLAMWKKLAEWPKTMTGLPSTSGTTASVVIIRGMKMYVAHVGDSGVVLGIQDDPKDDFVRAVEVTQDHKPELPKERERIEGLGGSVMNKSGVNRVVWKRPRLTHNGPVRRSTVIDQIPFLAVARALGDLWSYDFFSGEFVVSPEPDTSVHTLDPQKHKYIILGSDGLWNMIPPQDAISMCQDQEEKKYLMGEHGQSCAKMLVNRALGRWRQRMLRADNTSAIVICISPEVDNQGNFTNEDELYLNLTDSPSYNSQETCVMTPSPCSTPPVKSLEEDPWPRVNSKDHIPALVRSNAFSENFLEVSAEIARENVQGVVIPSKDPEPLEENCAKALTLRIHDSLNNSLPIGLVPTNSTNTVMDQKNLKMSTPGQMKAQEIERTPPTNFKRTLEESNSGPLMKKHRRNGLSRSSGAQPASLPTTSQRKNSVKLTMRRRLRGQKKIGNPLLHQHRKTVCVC
Outline: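 10 nM WIP1 preincubated with compounds 1 hr at room temperature in pH 7.5 Tris buffer with 30 mM MgCl2, 1 mM TCEP; 2 uM VEPPL-pS-QETFS phosphopeptide for 5 min, formic acid quench; dephosphorylated product quantified by RapidFire MS against labelled standard.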

[8] = target: Protein phosphatase 1D (Homo sapiens) (UniProt O15297); assay: Rhodamine-PBP qHTS Assay for Modulators of WT P53-Induced Phosphatase 1 (WIP1) (AID 1347425)
Outline: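 Read-out: Rhodamine-PBP fluorescence (ex 525/em 598 nm) for released Pi, read each minute for 11 min after adding 10 uM VEPPL-pS-QETFS; signal taken as f1 minus pre-substrate f0. Enzyme 5 nM WIP1 with 1 hr room-temperature compound preincubation.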

[9] = Validation qHTS assay for inhibitors of Activation Induced Cytidine Deaminase (AID): UDG Counterscreen signal (AID 1347427)
Outline: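 Counterscreen read of UDG activity (2 U/mL, 4/3x) in the FRET deamination format with AID (1 uM, 4/3x), DJC20/DJC23 substrates (250 nM, 4x), 4 h at room temperature. NaOH stop, fluorescence at 560 ex/665 em.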

[10] = target: Single-stranded DNA cytosine deaminase (Homo sapiens) (UniProt Q9GZX7); assay: Validation qHTS assay for inhibitors of Activation Induced Cytidine Deaminase (AID): AID signal (AID 1347429)
Chain of Single-stranded DNA cytosine deaminase (Homo sapiens) (Q9GZX7 whole entry, looked up): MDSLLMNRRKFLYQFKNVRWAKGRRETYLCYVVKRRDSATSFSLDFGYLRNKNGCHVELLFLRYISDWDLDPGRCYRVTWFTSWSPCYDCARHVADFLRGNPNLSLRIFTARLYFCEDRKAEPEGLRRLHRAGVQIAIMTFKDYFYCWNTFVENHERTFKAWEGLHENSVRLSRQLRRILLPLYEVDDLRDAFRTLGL
Outline: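 FRET deamination assay: 1 uM AID (4/3x stock) with UDG, compound up to 114 uM, then 250 nM DJC20/DJC23 substrate (4x stock) for 4 hr at room temperature. NaOH added, 30 min; fluorescence read 540/590 nm.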

[11] = Primary qHTS for small molecule stabilizers of the endoplasmic reticulum resident proteome: Secreted ER Calcium Modulated Protein (SERCaMP) assay (AID 1508630)
Outline: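 GLuc-SERCaMP-expressing SH-SY5Y cells, pretreated 16 h with compound, are challenged with thapsigargin to empty ER calcium stores; after 4 h, coelenterazine is added directly to the medium and luminescence is imaged.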

[12] = qHTS for inhibitors of Wild type Zika virus screened against the NCATS CANVASS Library (AID 1347396)
Outline: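 Vero 766 cells, 1000/well, o/n attach; cpds pin-transferred (11-pt qHTS); WT Zika added; 72 h, 37C, 5% CO2; CellTiter Glo lumi. Uninfected + vehicle = 100% inhibition.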

[13] = Viability qHTS for inhibitors of the SERCaMP assay screened against the NCATS CANVASS Library (AID 1347400)
Outline: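 SH-SY5Y-GLuc SERCaMP MJH297-derived cells, 1000/well, plated 4 h, then exposed to compounds in an 11-point qHTS series for 48 h at 37C. Viability read as CellTiter-Glo luminescence.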

[14] = Redox Reaction Profiling qHTS: Assay Interference Panel against the NCATS CANVASS Library (AID 1347401)
Outline: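 Compounds in 11-point series incubated with 5 uM resazurin and 200 uM DTT in 50 mM HEPES pH 7.3, 50 mM NaCl. Resorufin fluorescence (Ex 525/Em 598) read before and after 15 min in the dark.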

[15] = Primary qHTS for inhibitors of La Crosse Virus (LACV) - induced cell death in SH-SY5Y cells (AID 1508616)
Outline: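 SH-SY5Y cells (6000/well) plated 24 h, then given compounds by pin transfer and LACV at 0.01 MOI for 6 days at 37C. Viability measured by ATPLite luminescence, normalized to infected DMSO and uninfected DMSO.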

[16] = A High-Content qHTS Against Drug Library for the Identification of Small Molecules that Inhibit DYT1 Early Onset Primary Dystonia-Associated Cell Pathology (AID 1645839; calls by dose curve)
Outline: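 Flp-In T-REx 293 cells with tetracycline-inducible EGFP-delE hTOR1A (WT EGFP-hTOR1A as reference), 800 cells/well; compound added with tetracycline, 48 h at 37 C. Fixed, permeabilized cells imaged; %pathology (punctate TorsinA) primary, cell count counterscreen.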

Q: With `O=C(O)c1ccc(CCCc2ccc(OCCc3ccc(F)cc3)cc2)o1` as the compound, how does the Potency [1] read?
A: inactive

Q: What about the Potency [2] of the same compound?
A: inactive

Q: Which results are given for `CCNC(=O)CCC/C=C\C[C@@H]1[C@@H](/C=C/C(O)CCc2ccccc2)[C@@H](O)C[C@@H]1O` (some centres not stated)?
A: Potency [1]: inactive; Potency [2]: inactive

Q: For `CNC(=O)c1ccc(Nc2ncc(C(F)(F)F)c(NCc3nccnc3N(C)S(C)(=O)=O)n2)cc1`, which Potency [1] is on record?
A: 5.23 µM (active)

Q: And the Potency [2]?
A: inactive

Q: And the Potency [3]?
A: inactive

Q: For `C[C@H]1[C@H](C)CC[C@]2(C(=O)O)CC[C@]3(C)C(=CC[C@@H]4[C@@]5(C)C[C@@H](O)[C@H](O)[C@@](C)(CO)[C@@H]5CC[C@]43C)[C@H]12`, which Potency [1] is on record?
A: inactive

Q: What about the Potency [2] of the same compound?
A: inactive

Q: Which results are given for `CN(C)C/C=C/C(=O)Nc1ccc(C(=O)Nc2cccc(Nc3ncc(Cl)c(-c4c[nH]c5ccccc45)n3)c2)cc1`?
A: Potency [1]: 0.294 µM (active); Potency [2]: inactive; Potency [3]: inactive

Q: What does the source list for `CN1Cc2c(N)cccc2C(c2ccccc2)C1` (configuration not stated)?
A: outcome [4]: inactive; outcome [5]: inactive; outcome [6]: inactive; outcome [7]: inactive; outcome [8]: inactive; outcome [9]: inactive; outcome [10]: inactive; Potency [2]: inactive; outcome [11]: inactive; Potency [3]: 7.76 µM (active)

Q: With `NC1CCC(N[C@@H]2C[C@H]2c2ccccc2)CC1` (some centres not stated) as the compound, how does the Potency [1] read?
A: inactive

Q: And the Potency [2]?
A: inactive

Q: For `OCc1ccccc1O[C@@H]1O[C@H](CO)[C@@H](O)[C@H](O)[C@H]1O`, which Potency [1] is on record?
A: inactive

Q: And the Potency [2]?
A: inactive

Q: Which results are given for `CC1=C2C(=O)O[C@@H](c3ccoc3)[C@]2(C)CCC1`?
A: outcome [12]: inactive; outcome [13]: inactive; outcome [14]: inactive; Potency [2]: inactive

Q: Which Potency [1] does the source give for `COc1ncc(-c2ccc3c(Nc4cc(Oc5cc(F)cc(F)c5)cc(C(=O)O)c4)c(S(=O)(=O)NC4CC4)cnc3c2)c(OC)n1` here?
A: inactive

Q: What about the Potency [2] of the same compound?
A: inactive

Q: With `CCN(c1cc(C#CCN2CCOCC2)cc(C(=O)NCc2c(C)cc(C)[nH]c2=O)c1C)C1CCC(N(C)CCOC)CC1` (configuration not stated) as the compound, how does the Potency [1] read?
A: inactive

Q: And the Potency [2]?
A: inactive

Q: With `CON(C)C(=O)N1N=C(c2cc(F)ccc2F)S[C@@]1(CCCN)c1ccccc1` as the compound, how does the Potency [1] read?
A: inactive

Q: And the Potency [2]?
A: inactive

Q: And the Potency [3]?
A: 19 µM (active)

Q: For `OC[C@H]1O[C@@H](Oc2cc(O)cc(/C=C/c3ccc(O)cc3)c2)[C@H](O)[C@@H](O)[C@@H]1O`, which Potency [1] is on record?
A: inactive

Q: And the Potency [2]?
A: inactive

Q: With `O=C(C1CC1)N1CC[C@@H](Cc2n[nH]c(=O)n2-c2ccc(-c3ccc4occc4c3)cc2)C1` as the compound, how does the Potency [1] read?
A: inactive

Q: And the Potency [2]?
A: inactive

Q: What about the Potency [3] of the same compound?
A: 13.5 µM (active)

Q: With `CCCCC(=O)OCC(=O)[C@]1(O)Cc2c(O)c3c(c(O)c2[C@@H](O[C@H]2C[C@H](NC(=O)C(F)(F)F)[C@H](O)[C@H](C)O2)C1)C(=O)c1c(OC)cccc1C3=O` as the compound, how does the Potency [1] read?
A: 10.4 µM (active)

Q: Which results are given for `CN1CC[C@@H](NC(=O)Nc2ccc(C#N)cc2)C[C@@H]1c1nc2ccccc2[nH]1`?
A: Potency [1]: inactive; Potency [2]: inactive

Q: With `CC1(C)O[C@@H]2C[C@H]3[C@@H]4CCC5=CC(=O)C=C[C@]5(C)[C@H]4[C@@H](O)C[C@]3(C)[C@]2(C(=O)CO)O1` as the compound, how does the Potency [1] read?
A: inactive

Q: With `N#Cc1ccnc(N2C(=O)CC[C@H]2C(=O)N(c2cncc(F)c2)[C@H](C(=O)NC2CC(F)(F)C2)c2ccccc2Cl)c1` as the compound, how does the Potency [1] read?
A: inactive

Q: And the Potency [2]?
A: inactive

Q: What does the source list for `CCOC(=O)[C@H]1O[C@@H]1C(=O)N[C@@H](CC(C)C)C(=O)NCCC(C)C`?
A: Potency [1]: inactive; Potency [2]: inactive

Q: Which results are given for `CC(C)(O)CNc1nc(Nc2ccnc(C(F)(F)F)c2)nc(-c2cccc(C(F)(F)F)n2)n1`?
A: Potency [1]: inactive; Potency [2]: inactive

Q: For `Cc1nnc(C(C)C)n1C1CC2CCC(C1)N2CCC(NC(=O)C1CCC(F)(F)CC1)c1ccccc1` (configuration not stated), which Potency [1] is on record?
A: inactive

Q: What about the Potency [2] of the same compound?
A: inactive

Q: Which Potency [1] does the source give for `CN(NC(=O)CC(=O)NN(C)C(=S)c1ccccc1)C(=S)c1ccccc1` here?
A: inactive

Q: What about the Potency [2] of the same compound?
A: inactive

Q: Which Potency [1] does the source give for `CCOc1cc2ncc(C#N)c(Nc3ccc(OCc4ccccn4)c(Cl)c3)c2cc1NC(=O)/C=C/CN(C)C` here?
A: 4.66 µM (active)

Q: What about the Potency [2] of the same compound?
A: inactive

Q: What does the source list for `O=c1ccn([C@@H]2O[C@H](CO)[C@@H](O)[C@H]2O)c(=O)[nH]1`?
A: Potency [1]: inactive; Potency [2]: inactive; Potency [3]: inactive

Q: With `Nc1ccn([C@@H]2C(F)=C(CO)[C@@H](O)[C@H]2O)c(=O)n1` as the compound, how does the Potency [1] read?
A: inactive

Q: And the Potency [2]?
A: inactive

Q: For `O=C(NC[C@H](O)CN1CCc2ccccc2C1)c1cc(NC2COC2)ncn1`, which Potency [1] is on record?
A: inactive

Q: And the Potency [2]?
A: inactive

Q: With `O=C(c1ccc(NS(=O)(=O)c2cccc3cccnc23)cc1)N1CCN(CC2CC2)CC1` as the compound, how does the Potency [1] read?
A: inactive

Q: And the Potency [2]?
A: inactive

Q: Which outcome [5] does the source give for `CC(=O)OC(C)OC(=O)C(C)c1ccc(-c2ccccc2)c(F)c1` (configuration not stated) here?
A: inactive

Q: And the outcome [7]?
A: inactive

Q: What about the outcome [8] of the same compound?
A: inactive

Q: And the outcome [15]?
A: inactive

Q: And the Potency [2]?
A: inactive

Q: And the outcome [16]?
A: inactive

Q: For `O=C(O)C[C@H](O)C[C@H](O)/C=C/c1c(C2CC2)nc2ccccc2c1-c1ccc(F)cc1`, which Potency [1] is on record?
A: inactive

Q: What about the Potency [2] of the same compound?
A: inactive

Q: For `CCOC(=O)c1ccnc(CNCC(=O)N(CC)CCN(C)C)c1`, which Potency [1] is on record?
A: inactive

Q: And the Potency [2]?
A: inactive
